High-throughput results: PubChem BioAssay, several laboratories
An excerpt weighted towards active compounds, which were near 5.1% of everything screened.
CRFR2-BP ag = CRF-BP/CRF-R2 complex agonism | HEK293 CRF-R2/CRF-BP, calcium dye fluorescence (FLIPR); percent of saturating CRF peptide response | activation, % at 13.2 µM | hit rate 0.46% among 350,000 | AID 588473;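 active means activation of at least 50%, plus an integration ratio under a set limit after plate pattern correction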;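 further: plate controls were neutral control wells without compound for no effect and CRF at EC100 for full effect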
MPTP block = blocks calcium-induced mitochondrial swelling. isolated mouse mitochondria, Ca2+ swelling absorbance, 30 min. hit rate 1.4% among 360,000. AID 602449. inhibition, % at 10 µM;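 active means inhibition of 50% or more, scaled per plate between neutral and stimulator controls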;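 further: 0% = DMSO wells given calcium and 100% = 1 mM EGTA wells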
GRIN3A LBD mod = modulators (binders) of human NR3A ligand-binding domain | NR3A LBD differential scanning fluorimetry, Tm shift; 0% = protein alone, 100% = glycine-bound protein | Tm shift relative to glycine control, % at 25 µM | hit rate 2.5% among 340,000 | AID 1259313;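 active means melting temperature shift of at least 10% of the positive control shift, at one fixed dose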
ANO1 block = mouse TMEM16A channel inhibition, primary screen | normalized B-score (activity score, 25-100; higher = stronger inhibition) at 10 µM | HEK293 TMEM16A/YFP iodide influx fluorescence, ionomycin | hit rate 1.2% among 310,000 | AID 588511 | Q8BHY3;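 active means ratio plate-corrected score three or more library SD toward inhibition, starting fluorescence score within five deviations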;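 further: score derived from kinetic fluorescence span divided by baseline fluorescence per well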
ANO1 activ = mouse TMEM16A channel activation, primary screen; Q8BHY3; HEK293 TMEM16A/YFP-H148Q/I152L, iodide quench fluorescence; stronger effect = lower value; B-score at 10 µM; hit rate 0.3% among 340,000;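 active means fluorescence-ratio B-score plate-corrected deviation score at least 3 library SD below zero, with starting fluorescence score within 5 deviations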;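 further: channel opened by trigger with iodide after compound preincubation; score built on the fluorescence ratio of max minus min over baseline; more negative score means more quench and so TMEM16A activation or potentiation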
CRFBP-R2 block = antagonists of CRF-binding protein/CRF-R2 receptor complex | HEK293 CRF-R2/CRF-BP, CRF-induced calcium fluorescence | inhibition, % at 11.8 µM | hit rate 0.59% among 350,000;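 active means inhibition of the ligand-induced calcium signal above about 50% at the single tested concentration, limit read from the data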
An asterisk follows results filed as active; i = inactive; nt = no result shown.

SMILES	CRFR2-BP ag	MPTP block	GRIN3A LBD mod	ANO1 block	ANO1 activ	CRFBP-R2 block
Nc1c(C(=O)Nc2ccccc2)c2nc3ccccc3nc2n1CCCN1CCOCC1	0	-2	18*	i	i	-10
COc1ccccc1/C=C/C=N/n1c(C2CCCCC2)n[nH]c1=S	0	4	13*	i	i	-34
Fc1ccc(OCCOCCN2CCCC2)cc1	2	2	-1	i	i	-7
COC(=O)COc1cccc(NC(=O)c2ccc(Cl)cc2)c1	-2	-1	-1	i	i	-3
CCN1C(=O)/C(=C/c2ccc(N3CCCC3)cc2)NC1=S	258*	22	-4	i	i	-302
CCC/C=C/c1ccc(CN2C(C(C)C)C(=O)N(Cc3cn(CCC4OCCCO4)nn3)CCS2(=O)=O)cc1 (stereo not drawn)	-1	-1	nt	nt	nt	-5
CCCCn1c(=NC(=O)c2cccnc2)c(C#N)cc2c(=O)n3cccc(C)c3nc21	89*	5	-3	i	i	-9
COc1ccc(CCn2c(=O)c3cccnc3n(Cc3cccc([N+](=O)[O-])c3)c2=O)cc1OC	-3	2	-3	i	i	52*
C=CCN(c1ccccc1)S(=O)(=O)c1cccc(C(=O)OCC(=O)NCCOC)c1	-2	2	-1	i	i	55*
CCCCN1CC(COCc2ccccc2)Oc2cccc(Oc3ccc(F)cc3)c2S1(=O)=O (stereo not drawn)	12	-1	13*	nt	nt	0
Cc1ccc(Nc2nc(=O)c3cc([N+](=O)[O-])ccc3s2)cc1	2	2	13*	i	i	-13
N#CC1=C(N)SC(N)=C(C#N)C1c1ccnc2ccccc12	19	0	-2	i	-28*	20
CCCS(=O)(=O)c1nc(S(=O)(=O)c2ccc(C)cc2)c(N2CCCC2)s1	89*	0	-1	i	i	-82
Cc1ccc(OCC(=O)NNC(=O)C(C)Sc2ncnc3sc(C)c(C)c23)cc1 (stereo not drawn)	0	5	-2	100*	i	18
CCCC(=O)Oc1ccc(C2NC(=O)c3ccccc3O2)cc1 (stereo not drawn)	-3	1	2	i	i	-3
CCOC(=O)N1CCN(C(=O)CSc2nnc(-c3cc(OC)cc(OC)c3)o2)CC1	2	-2	11*	i	i	1
O=C(C1COc2ccccc2O1)N1CCCC1 (stereo not drawn)	2	2	-3	i	i	-15
NC(=O)C[C@H](N)c1cn([C@@H](CC(N)=O)C(=O)N2CCNCC2)nn1	5	-1	4	i	-10*	4
CC(C)c1ccc(/C=C2\SC(=S)N(CCC(=O)N3CCCCC3CCO)C2=O)cc1 (stereo not drawn)	1	0	-9	i	i	-12
O=C(COC(=O)COc1ccccc1)Nc1cccc([N+](=O)[O-])c1	-3	-1	-2	i	i	12
CC(=O)c1cccc(NS(=O)(=O)N2CCOCC2)c1	-1	-1	0	i	i	13
O=C(OCC(=O)N1CCCC1=O)c1ccc(Cl)cc1[N+](=O)[O-]	0	-2	nt	i	i	9
Cc1ccccc1-n1ncc2c(SCC(=O)N3c4ccccc4CC3C)ncnc21 (stereo not drawn)	7	0	0	i	i	54*
CN[C@H]1C[C@H]2c3[nH]c4ccccc4c3CCN2C(=O)[C@H]1[C@H](C)O	3	-1	nt	nt	nt	13
CC1ON=C(c2ccc(F)cc2)NC1=O (stereo not drawn)	nt	0	nt	nt	nt	nt
SMILES	CRFR2-BP ag	MPTP block	GRIN3A LBD mod	ANO1 block	ANO1 activ	CRFBP-R2 block
O=C(N/N=C/c1cccs1)[C@H]1C[C@@H]1c1ccccc1	8	6	22*	i	i	15
CCCCOc1ccc(S(=O)(=O)NNC(=O)c2cc3ccccc3o2)cc1	-5	36	-12	i	i	-7
Cc1ccc(O)c(-c2cc(C(=O)Nc3ccc(S(=O)(=O)Nc4nc(C)cc(C)n4)cc3)[nH]n2)c1	0	3	30*	i	i	1
Cc1ccc(NC(=O)COC(=O)c2cccc(S(=O)(=O)N3CCCCCC3)c2)cc1	2	-1	nt	nt	nt	-3
COc1ccc2nc(Nc3ccc4c(c3)OCO4)sc2c1	-1	0	16*	i	i	-4
Cc1ccc(S(=O)(=O)NCCC(=O)N2CCC(C(N)=O)CC2)cc1C	0	-1	1	i	i	6
Cc1ccc(NC(=O)COC(=O)C2CC3C=CC2C3)cc1S(=O)(=O)N1CCCCC1 (stereo not drawn)	7	34	-7	i	i	-47
Clc1cccc(-c2nc3nc4ccccc4nc3n2Cc2ccccc2)c1	-1	1	12*	i	i	-17
Cc1cc(O)c(-c2cc(C(=O)NCCc3ccc(S(N)(=O)=O)cc3)[nH]n2)cc1C	-2	4	22*	i	i	-10
Cc1ccc(C)c(NC(=S)N2CCC(C(=O)c3ccc(F)cc3)CC2)c1	0	0	nt	nt	nt	4
Cc1cc(C)cc(NC(=O)Cn2nnc(C(=O)NCc3ccccc3Cl)c2N)c1	1	0	0	i	i	-4
O=C(c1noc2c1CCCC2)N1CCCC(N2CCN(c3ccccc3F)CC2)C1 (stereo not drawn)	-2	-1	-1	i	i	7
CCOc1cccc(C2C(C(=O)c3ccc(C)o3)=C(O)C(=O)N2c2nccs2)c1 (stereo not drawn)	159*	0	2	i	i	-34
Cc1c(C(=O)Nc2ccc(F)cc2)oc2ccc(S(=O)(=O)N3CCCC3)cc12	1	0	-11	i	i	1
CC(=O)Nc1cccc(OCc2cccc([N+](=O)[O-])c2)c1	-2	-1	17*	nt	i	21
O=C1NC(=O)C(c2cccs2)(c2cccs2)N1	-1	-2	-3	i	i	12
O=C(CCC1CCCC1)Nc1ccccc1-c1ccccc1	1	3	-2	i	i	-9
CCOc1ccc(-c2[nH]ncc2-c2ccc(OC)c(OC)c2)c(O)c1	-1	-2	-1	i	i	5
O=C(Cn1c(=O)oc2ccccc21)Nc1ccc(Cl)cc1Cl	-3	1	0	i	i	0
CC(=O)Nc1cccc(Nc2nc(-c3ccccc3)nc3ccccc23)c1	0	0	5	i	i	-10
